Test results published in the supplement of paper PMC12645437, “Orthogonal IMiD-Degron Pairs Induce Selective Protein Degradation in Cells” (ACS Chemical Biology, 2025).
In all, about 8,300 sequences were measured (“log2 fold change of degron read counts, EGFP-low vs EGFP+ sorted cells (limma voom), compound-induced degradation”: median about -1.1, highest 2% from about 3.2 on). The list comes from a sample in which the highest values are over-represented; it also holds similar and randomly drawn sequences.

Molecular target: T1, CRBN, Q96SW2
T1 chain: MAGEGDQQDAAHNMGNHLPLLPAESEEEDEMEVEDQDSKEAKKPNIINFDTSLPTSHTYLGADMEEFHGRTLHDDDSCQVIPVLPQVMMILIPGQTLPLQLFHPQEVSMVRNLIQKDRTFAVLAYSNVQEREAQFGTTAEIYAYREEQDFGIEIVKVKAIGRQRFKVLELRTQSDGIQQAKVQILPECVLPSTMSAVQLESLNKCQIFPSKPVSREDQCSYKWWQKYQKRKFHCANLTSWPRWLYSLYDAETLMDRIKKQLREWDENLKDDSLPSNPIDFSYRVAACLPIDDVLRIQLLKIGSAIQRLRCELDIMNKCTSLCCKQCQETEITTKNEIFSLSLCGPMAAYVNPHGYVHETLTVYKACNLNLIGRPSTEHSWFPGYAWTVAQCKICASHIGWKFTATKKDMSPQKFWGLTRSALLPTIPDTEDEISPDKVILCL
Assay: log2 fold change of degron read counts, EGFP-low vs EGFP+ sorted cells (limma voom), compound-induced degradation; higher = more compound-induced degradation of the degron-EGFP fusion; degrons are variants of IKZF1/3 zinc finger 2; compound dose not given here
Settings: Jurkat, 18 h
Method: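 Pooled library of 8380 IKZF3 ZF2 degron mutants (positions 146-167 varied within the IKZF3 130-189 degron; only the varied core is printed, flanks not printed) fused to EGFP with IRES-mCherry, lentivirally expressed in Jurkat cells. mCherry+ cells were treated with one IMiD compound for 18 h (dose not stated) and FACS-sorted into EGFP-low and EGFP+ populations. Degron sequences were counted by NGS, and log2FC (EGFP-low vs EGFP+) was estimated by limma voom over 3 biological replicates.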

[1] = compound: compound 19 (5-tert-butyl-thalidomide)
[2] = compound: compound 22 (5-morpholino-thalidomide)
[3] = compound: compound 33 (diphenyl IMiD analogue)
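Also: pooled lentiviral library of zinc finger degron-EGFP fusions in mCherry-positive Jurkat cells, FACS-sorted after compound exposure, with degron abundance counted by next-generation sequencing.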

## LVCEICGFGCTQKGNLLRHIKL [46L_47V_49E_50I_52G_53F_54G_55C_67L_, Q9UKT9]
[1]
  log2 fold change of degron read counts: 1.26
[2]
  log2 fold change of degron read counts: 1.94
[3]
  log2 fold change of degron read counts: 0.702
compound: thalidomide
  log2 fold change of degron read counts: 2.41

## FMCPICGHYFTQKGNLLRHIKL [46F_47M_49P_50I_52G_53H_54Y_55F_67L_, Q9UKT9]
[1]
  log2 fold change of degron read counts: -2.08
[2]
  log2 fold change of degron read counts: -2.18
[3]
  log2 fold change of degron read counts: -1.11
compound: thalidomide
  log2 fold change of degron read counts: -1.8

## FFCDICGADFTQKGNLLRHIKL [46F_47F_49D_50I_52G_53A_54D_55F_67L_, Q9UKT9]
[1]
  log2 fold change of degron read counts: -0.121
[2]
  log2 fold change of degron read counts: -0.935
[3]
  log2 fold change of degron read counts: -2.01
compound: thalidomide
  log2 fold change of degron read counts: -2.27

## FCCDICGAPFTQKGNLLRHIKL [46F_47C_49D_50I_52G_53A_54P_55F_67L_, Q9UKT9]
[1]
  log2 fold change of degron read counts: 2.7
[2]
  log2 fold change of degron read counts: 2.21
[3]
  log2 fold change of degron read counts: 0.465
compound: thalidomide
  log2 fold change of degron read counts: 0.477

## FVCDICGAPFTQKGNLLRHIKL [46F_47V_49D_50I_52G_53A_54P_55F_67L_, Q9UKT9]
[1]
  log2 fold change of degron read counts: 1.63
[2]
  log2 fold change of degron read counts: 3.29
[3]
  log2 fold change of degron read counts: 1.93
compound: thalidomide
  log2 fold change of degron read counts: 2.61

## FWCDICGAPFTQKGNLLRHIKL [46F_47W_49D_50I_52G_53A_54P_55F_67L_, Q9UKT9]
[1]
  log2 fold change of degron read counts: 2.91
[2]
  log2 fold change of degron read counts: 2.32
[3]
  log2 fold change of degron read counts: 1.2
compound: thalidomide
  log2 fold change of degron read counts: -0.538

## FYCDICGAPFTQKGNLLRHIKL [46F_47Y_49D_50I_52G_53A_54P_55F_67L_, Q9UKT9]
[1]
  log2 fold change of degron read counts: 3.86
[2]
  log2 fold change of degron read counts: 3.56
[3]
  log2 fold change of degron read counts: 2.02
compound: thalidomide
  log2 fold change of degron read counts: 0.27

## FQCDICGAPFTQKGNLLRHIKL [46F_47Q_49D_50I_52G_53A_54P_55F_67L_, Q9UKT9]
[1]
  log2 fold change of degron read counts: 2.56
[2]
  log2 fold change of degron read counts: 3.14
[3]
  log2 fold change of degron read counts: 0.968
compound: thalidomide
  log2 fold change of degron read counts: 3.35

## FFCDICGAPFTQKGNLLRHIKL [46F_47F_49D_50I_52G_53A_54P_55F_67L_, Q9UKT9]
[1]
  log2 fold change of degron read counts: 3.92
[2]
  log2 fold change of degron read counts: 3.16
[3]
  log2 fold change of degron read counts: 1.06
compound: thalidomide
  log2 fold change of degron read counts: -0.36

## FMCNICGAVFTQKGNLLRHIKL [46F_47M_49N_50I_52G_53A_54V_55F_67L_, Q9UKT9]
[1]
  log2 fold change of degron read counts: -1.55
[2]
  log2 fold change of degron read counts: -0.801
[3]
  log2 fold change of degron read counts: 1.53
compound: thalidomide
  log2 fold change of degron read counts: 0.369

## FFCEICGHNFTQKGNLLRHIKL [46F_47F_49E_50I_52G_53H_54N_55F_67L_, Q9UKT9]
[1]
  log2 fold change of degron read counts: -2.59
[2]
  log2 fold change of degron read counts: -3.18
[3]
  log2 fold change of degron read counts: -2.38
compound: thalidomide
  log2 fold change of degron read counts: -2.84

## FRCDQCGAHFTQKGNLLRHIKL [46F_47R_49D_50Q_52G_53A_54H_55F_67L_, Q9UKT9]
[1]
  log2 fold change of degron read counts: -2.76
[2]
  log2 fold change of degron read counts: -2.89
[3]
  log2 fold change of degron read counts: -2.01
compound: thalidomide
  log2 fold change of degron read counts: -2.48

## FKCEICGAEFTQKGNLLRHIKL [46F_47K_49E_50I_52G_53A_54E_55F_67L_, Q9UKT9]
[1]
  log2 fold change of degron read counts: -0.284
[2]
  log2 fold change of degron read counts: -2.59
[3]
  log2 fold change of degron read counts: -3.54
compound: thalidomide
  log2 fold change of degron read counts: -0.121

## FCCNICGARFTQKGNLLRHIKL [46F_47C_49N_50I_52G_53A_54R_55F_67L_, Q9UKT9]
[1]
  log2 fold change of degron read counts: 1.4
[2]
  log2 fold change of degron read counts: 1.76
[3]
  log2 fold change of degron read counts: 0.552
compound: thalidomide
  log2 fold change of degron read counts: 1.57

## FRCDICGAPFTQKGNLLRHIKL [46F_47R_49D_50I_52G_53A_54P_55F_67L_, Q9UKT9]
[1]
  log2 fold change of degron read counts: 3.17
[2]
  log2 fold change of degron read counts: 3.53
[3]
  log2 fold change of degron read counts: 3.32
compound: thalidomide
  log2 fold change of degron read counts: 3.52

## FDCDICGAPFTQKGNLLRHIKL [46F_47D_49D_50I_52G_53A_54P_55F_67L_, Q9UKT9]
[1]
  log2 fold change of degron read counts: 0.272
[2]
  log2 fold change of degron read counts: -1.45
[3]
  log2 fold change of degron read counts: -1.51
compound: thalidomide
  log2 fold change of degron read counts: -0.767

## FSCDICGAPFTQKGNLLRHIKL [46F_47S_49D_50I_52G_53A_54P_55F_67L_, Q9UKT9]
[1]
  log2 fold change of degron read counts: 2.36
[2]
  log2 fold change of degron read counts: 1.62
[3]
  log2 fold change of degron read counts: 0.275
compound: thalidomide
  log2 fold change of degron read counts: 0.668

## FGCDICGAPFTQKGNLLRHIKL [46F_47G_49D_50I_52G_53A_54P_55F_67L_, Q9UKT9]
[1]
  log2 fold change of degron read counts: 0.329
[2]
  log2 fold change of degron read counts: -0.821
[3]
  log2 fold change of degron read counts: -1.38
compound: thalidomide
  log2 fold change of degron read counts: -1.4

## FECDICGAPFTQKGNLLRHIKL [46F_47E_49D_50I_52G_53A_54P_55F_67L_, Q9UKT9]
[1]
  log2 fold change of degron read counts: 1.27
[2]
  log2 fold change of degron read counts: -1.62
[3]
  log2 fold change of degron read counts: -0.0281
compound: thalidomide
  log2 fold change of degron read counts: 0.305

## FMCDICGAPFTQKGNLLRHIKL [46F_47M_49D_50I_52G_53A_54P_55F_67L_, Q9UKT9]
[1]
  log2 fold change of degron read counts: 2.71
[2]
  log2 fold change of degron read counts: 3.25
[3]
  log2 fold change of degron read counts: 3.03
compound: thalidomide
  log2 fold change of degron read counts: 1.89

## FTCDICGAPFTQKGNLLRHIKL [46F_47T_49D_50I_52G_53A_54P_55F_67L_, Q9UKT9]
[1]
  log2 fold change of degron read counts: 2.1
[2]
  log2 fold change of degron read counts: 2.86
[3]
  log2 fold change of degron read counts: 1.41
compound: thalidomide
  log2 fold change of degron read counts: 1.93

## FACDICGAPFTQKGNLLRHIKL [46F_47A_49D_50I_52G_53A_54P_55F_67L_, Q9UKT9]
[1]
  log2 fold change of degron read counts: 3.46
[2]
  log2 fold change of degron read counts: 1.66
[3]
  log2 fold change of degron read counts: -0.501
compound: thalidomide
  log2 fold change of degron read counts: 0.383

## FKCDICGAPFTQKGNLLRHIKL [46F_47K_49D_50I_52G_53A_54P_55F_67L_, Q9UKT9]
[1]
  log2 fold change of degron read counts: 1.21
[2]
  log2 fold change of degron read counts: 0.288
[3]
  log2 fold change of degron read counts: -1.35
compound: thalidomide
  log2 fold change of degron read counts: 1.02

## FNCDICGAPFTQKGNLLRHIKL [46F_47N_49D_50I_52G_53A_54P_55F_67L_, Q9UKT9]
[1]
  log2 fold change of degron read counts: 2.68
[2]
  log2 fold change of degron read counts: 1.25
[3]
  log2 fold change of degron read counts: -0.682
compound: thalidomide
  log2 fold change of degron read counts: -0.153

## FLCDICGAPFTQKGNLLRHIKL [46F_47L_49D_50I_52G_53A_54P_55F_67L_, Q9UKT9]
[1]
  log2 fold change of degron read counts: 1.62
[2]
  log2 fold change of degron read counts: 2.15
[3]
  log2 fold change of degron read counts: 2.03
compound: thalidomide
  log2 fold change of degron read counts: 1.99

## FICDICGAPFTQKGNLLRHIKL [46F_47I_49D_50I_52G_53A_54P_55F_67L_, Q9UKT9]
[1]
  log2 fold change of degron read counts: 1.26
[2]
  log2 fold change of degron read counts: 3.46
[3]
  log2 fold change of degron read counts: 2.32
compound: thalidomide
  log2 fold change of degron read counts: 2.47
